In the library only some 9% were active in any assay of this set; here they are far more common.
HP1b binding inh: inhibitors of HP1-beta chromodomain binding to methylated histone tails | AID 540317 | AlphaScreen HP1-beta / biotin-H3K9me3 peptide binding | P83916 | 390,000 tested, 0.56% active | Potency, µM (titrated, usually from 114 µM), inactives show at the highest dose activity change, negative = inhibition, usual class: inhibitors; further: nearly all actives have a fitted effect of over 70% in size
Target sequence (P83916 whole entry, looked up): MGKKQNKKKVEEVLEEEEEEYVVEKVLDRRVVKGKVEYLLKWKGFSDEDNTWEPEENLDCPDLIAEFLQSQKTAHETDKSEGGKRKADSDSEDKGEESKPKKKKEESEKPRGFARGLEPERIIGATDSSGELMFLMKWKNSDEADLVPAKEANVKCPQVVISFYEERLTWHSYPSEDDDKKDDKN
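Compound inhibition of the preformed complex between 50 nM HP1-beta and 50 nM biotinylated H3K9me3 peptide was read by AlphaScreen. Buffer was PBS pH 7.4 with 0.01% Tween-20. Incubations ran 30 min at room temperature, with 10 ug/mL donor/acceptor beads.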
ALOX12 inh: ALOX12 (human) lipoxygenase inhibition; purified 12hLO, xylenol orange hydroperoxide absorbance; AID 1671190; P18054; Potency, µM (series often up to 108 µM), inactives show at the top dose activity change, negative = inhibition, hits mostly inhibitors; 580,000 tested, 1.1% active; further: on the % scale 0 is the no-effect control and ±100 the full control effect
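Purified human 12hLO at 150 nM in 25 mM Hepes, 0.01% Triton X-100, pH 7.0, preincubated 15 min at room temperature with compound. Reaction started with 40 uM arachidonic acid, 30 min at room temperature. Hydroperoxide measured by Fe-xylenol orange, 573/405 nm absorbance ratio.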
PLK1 PBD inh: inhibitors of human PLK1 polo-box domain binding; P53350; Plk1 PBD binding of FITC phosphopeptide, fluorescence polarization; Potency, µM, inactives show max response, negative = inhibition, actives largely listed as inhibitors; 360,000 tested, 2.8% active; AID 720504; further: series mostly up to about 57 µM; on the % scale 0 is the no-effect control and ±100 the full control effect; nearly all actives have a fitted effect of over 65% in size
BAZ2B inh: inhibitors of human BAZ2B bromodomain. Potency, µM (doses to about 114 µM), for inactives: top-dose activity change, negative = inhibition, hits mostly inhibitors. AlphaScreen BAZ2B-H3K14Ac peptide displacement. 360,000 tested, 4.4% active. AID 504333; further: on the % scale 0 is the no-effect control and ±100 the full control effect; nearly all actives have a fitted effect of over 60% in size
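BAZ2B (50 nM) with biotin-H3(5-23)K14Ac peptide (50 nM) in PBS pH 7.4, 0.01% Tween-20, preformed 30 min, then compound 30 min at room temperature; top concentration 110uM. AlphaScreen streptavidin donor/nickel chelate acceptor beads (10 ug/mL final), 20 min dark, signal read.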
JMJD2A Tudor: blocks the human JMJD2A Tudor domain; Potency, µM (top dose mostly 114 µM), for inactives: at the highest dose activity change, negative = inhibition, actives largely listed as inhibitors; AlphaScreen JMJD2A-Tudor / H3K4me3 peptide binding; AID 504339; O75164; 390,000 tested, 4.4% active; further: on the % scale 0 is the no-effect control and ±100 the full control effect; nearly all actives have a fitted effect of over 50% in size
G9a inh: inhibitors of human histone lysine methyltransferase G9a. Potency, µM (titrated, usually from 102 µM), for the others: at the highest dose activity, negative = inhibition, hits mostly inhibitors. 350,000 tested, 8.8% active. G9a H3K9 monomethylation, AlphaScreen, 2 h. AID 504332; further: on the % scale 0 is the no-effect control and ±100 the full control effect; nearly all actives have a fitted effect of over 75% in size
Target sequence (Q96KQ7 913-1193 limits assumed): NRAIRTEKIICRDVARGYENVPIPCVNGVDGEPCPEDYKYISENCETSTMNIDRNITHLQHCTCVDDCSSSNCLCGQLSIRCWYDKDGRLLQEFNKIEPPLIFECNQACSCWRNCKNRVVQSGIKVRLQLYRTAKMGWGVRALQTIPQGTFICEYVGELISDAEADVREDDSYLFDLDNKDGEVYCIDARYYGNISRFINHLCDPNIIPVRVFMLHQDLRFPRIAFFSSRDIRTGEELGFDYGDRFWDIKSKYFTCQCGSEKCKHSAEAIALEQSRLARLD
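AlphaScreen read-out: biotin-H3K9 peptide (500 nM) methylation by 20 nM enzyme with 20 uM SAM, 2 h at room temperature after 15 min compound preincubation; anti-monomethyl H3K9 antibody plus donor/acceptor beads, 10 min dark.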
Active calls of the source: *; ? = inconclusive; . = not tested or not shown; [ ] = dose if it differs, or a comment. The call rests on the fitted dose curve; in most records, active means well fitted curve in the direction sought with a large enough effect; inconclusive means small, poorly fitted or top-dose-only effect, or another doubt; inactive means no such curve, though single readings can be large; an effect the other way counts as inactive or inconclusive. Potency means the concentration at half of the fitted maximal effect.

SMILES | HP1b binding inh | ALOX12 inh | PLK1 PBD inh | BAZ2B inh | JMJD2A Tudor | G9a inh
Cc1ccc(NCC(=O)c2ccc([N+](=O)[O-])cc2)cc1 | ? | . | -12% | ? | ? | 8.9µM*
CCCN1CCC(=O)N([C@H](CO)CC(C)C)CC1 | 12% | -3% | -6% | -26% | -12% | 32µM*
CCN1CCN(C(=O)/C(=C/c2ccco2)NC(=O)c2ccccc2)CC1 | 21% | -14% | -15% | 1% | 11% | ?
O=c1[nH]c(=O)c2nnc(N/N=C\c3ccc(O)cc3)nc2[nH]1 | 40% | -6% | -1% | ? | ? | 11µM*
Cc1csc(NC(=O)c2ccccc2)n1 | 8% | -4% | -6% | -3% | -16% | 15%[0.501 µM]
O=[N+]([O-])c1ccc2c(c1N1CCCCC1)=NC1(CCCCC1)[N+]=2[O-] | 40µM* | 0% | 21µM* | 35µM* | ? | 50µM*
CN(C)C=Nc1ccccc1I | . | 14% | . | . | . | .
CC1CC(=O)NN1C(=O)c1ccccc1 (centres undefined) | -17% | ? | -12% | 79µM* | 28µM* | 79µM*
Oc1ccc(/C=N/n2c(COc3ccccc3)n[nH]c2=S)c(O)c1 | -13% | 45µM* | ? | -13% | -22% | 1.8µM*
Cc1ccc(CN2CCN(/N=C/c3cc(Br)ccc3F)CC2)cc1 | -1% | 8% | 8% | 50µM* | ? | 56µM*
CCOC(=O)c1ccccc1NC(=O)Nc1cc2c(cc1N1CCCC1)n(C)c(=O)n2C | 15% | 3% | . | 50µM* | ? | ?
CC1=CC2=NC(=O)CC(C)(C(=O)N(CC(=O)NC3CCCC3)c3ccccc3F)N2C=C1 (centres undefined) | 21%[57 µM] | -7% | 18% | 6% | -14% | -3%
COc1cccc(C(=O)Nc2cccc3cccnc23)c1 | . | 14% | . | . | . | .
COc1ccc(-c2cn3c(C)c(C(=O)N4CCN(c5ccc(F)cc5)CC4)sc3n2)cc1 | 27% | 10%[57.4 µM] | 1% | 1% | -16% | -5%
Cc1ccc(CC23CN4CCN(CC(C4)C2O)C3)c(C)c1 (centres undefined) | 1% | 0% | -6% | 3% | -13% | -3%[12.7 µM]
COc1ccc(NC(=O)CN2CCN(c3nc(-c4cccc(OC)c4)cs3)CC2)cc1 | -20% | 39% | -7% | ? | ? | 10µM*
CN(Cc1ccccc1)c1cc2c(c3c1ccn3C)C1CCC2C1 (centres undefined) | . | ? | 4% | . | . | .
COc1cccc(-n2c(-c3ccc4[nH]c(C)c(C)c4c3)n[nH]c2=S)c1 | -6% | ? | -7% | ? | ? | .
O=C(CN(c1ccc(F)cc1)S(=O)(=O)c1ccc2c(c1)OCCO2)NCc1ccncc1 | 22% | -15% | -8% | -1% | 1%[57.1 µM] | 7%[59 µM]
O=C(c1ccc(Cl)cc1)C1C2C(=O)N(c3ccccc3)C(=O)C2C2CCCN21 (centres undefined) | 65% | 5% | ? | ? | -14%[11.4 µM] | 8.9µM*
O=S(=O)(Nc1nc2ccccc2nc1Nc1ccc2c(c1)OCO2)c1ccccc1 | 3% | -19% | ? | -4% | -11% | 40µM*
CCCS(=O)(=O)N1CC(=O)N(c2ccccc2C)C(C)(C(=O)NC2CCCCC2)C1 (centres undefined) | 29% | -25% | . | -1% | -1% | 4%[59 µM]
O=c1cc(-c2ccccc2)oc2cc(OCc3ccccc3)cc(OCc3ccccc3)c12 | . | 7% | . | . | . | .
COc1ccc(-c2nc3cnc(N4CCOCC4)nc3n(C3CC3)c2=O)cc1 | . | 0% | . | . | . | 4%[0.501 µM]
Nc1csnc1C(=O)O | 14% | 0% | -2% | ? | 20µM* | 32µM*
CCn1c(-c2ccc(OC)c(OC)c2)n[nH]c1=S | -3% | ? | -2% | 0% | 3.5µM* | 2µM*

Screening data (PubChem BioAssay)
